Each sequence was assayed on LXRa:RXRa (NR concentration 270 nM, RXRa partner concentration 90 nM) (assay: PBM binding z-score (relative to random genomic background probes); higher = stronger binding; sequences stand for … in GC…GCGATTGACAGCGTAGAATGAAGG).
Summary of the method: (§1)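 Each nuclear receptor dimer, without ligand, was incubated for 1 h on custom Agilent 4×180K protein-binding microarrays. Binding was detected with antibodies against each partner (one per run), and scanned fluorescence was regression-normalized. The binding z-scores are referenced to random human genomic background probes.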

Sequence	PBM binding z-score
TAGCCTAGGTCATTCAGGGGCCAGTTTAGAAAGC	3.81
CTCGAAAGGTCGTGCTCACGTGAGTATACCAAAC	3.95
GCTCGGAGGACAAGGTCAGAGCATTGTCCGTAGA	1.75
TAGCCTAGGTCAGATCGGGCAAGTATACGCTATA	1.1
CAAACTAGGTCAAGGTCATAGTCGGTTTGTGCCA	5.31
TTACCAAGGTGAAGGTCCTTGATCCCTCTGTAGA	0.644
CGAACGAGGGCATGAGTTGACAGCAAATGCCGAT	0.522
ATCGAAAGGTCGAACGTGAGTATACCCACCCGAA	3.99
TCTGCTAGGTCAGCTGGTCAGCTAACGAGCTGCC	0.826
GATACAGGGTCAGCCAGAGGCCAGAGTATGGAAA	2.94
GCTATTAGTTGAAAGGGCAACCCAATGATTCTCG	0.68
GCGACTGGGGCATCAGCAGTTTACCATAACTTAA	-0.328
ATATGAAGGTTACATCCGGGTCATTCAGGCTATG	4.87
CGTCAAAGATCAACTAAGGTAACGTAAAGCACGC	0.952
AGATTGAGGTTAAGATCAGGGAAACAGAATACAT	2.1
GATACAGGGTCAAGGCCAGCGTACGCGTATTGAT	4.12
AGTACGAGGGCACGCTGAGTTGATAGCAGAGTAG	0.941
TGAATGAGGTTAAAGATCCGGGAACGTGGCGTCG	1.91

What follows are sequences tested on LXRa homodimer (NR concentration 270 nM) in the same assay as above.
Summary of the method: as §1

Sequence	PBM binding z-score
CGTCCAAGGTCGTAGGAGGTCAGTGAAGACAGAT	1.14
TCTGCTAGGTCAACGATGATCAGCTAATCTGCTA	-0.355
TCAAATAGGTAAAGGTGAAAGTCGAACGATATGA	0.0504
TCTATTAGTTGATTAGGGCAACTGAAACAGCGGA	0.0182
AGAATGAGGTAATACGTAGATCAGGGAAGAAAGT	-0.0872
ACTATTAGTTGACTTAGGACAACCGATACGACGC	0.606
AGTCAAAGTTCAGGACGAAGTAACGTAAAGCACG	0.943
TCTTGTAGATCAAGGGTTAAGAAAGCCGAAGCCT	-0.616
CGAACTAGGTCGGAACAGGACAGTGAAGGATGAT	-0.434
AGAACGAGGGCAATAAGTTGATAGCACGGGTGGC	-0.278
AGAACGATGGCACGCTGAGTTGATAGCAGAGTAG	-0.952
GATACAGGGTCAGCTAGAGGACAGAGTATGGAAA	-0.154
TCATATAGGTAAATGCTAGGTGAAAGTGCGATCT	0.315
GCTAGTTGGTCAGTAAAAGGTCAGACACCGGTCG	2.83
AGAATGAGGTTACCAAACATCAGGGAAACGCTTG	-0.389
ACTCGGAAGACAAAGGTCAGAGCTACGCCAGTGA	1.47
ACAGACAGGTTAGTGAAGGTAACTCAGCTGGACG	-0.196
TCTATTAGTTGACTAGGGCAACCGAAACAGCGGA	-0.0763
ACTAGCAGGCCAAGTTTGGGTCACTTAAACAAAG	-0.18
CCTACTGGGCCACGAAAGCTCATTGATTCAGTGA	-0.683

Sequence	PBM binding z-score
ACTAGCAGGCCAGGTTTGGGTCACTCAAACAAAG	-0.504
TAGCCTACGTCAGATCGGGCCAGTATACGCTATA	-0.851
TAGCCTAGGTCATTCAGGGGCCAGTTTAGAAAGC	1
CTCGAAAGGTCGTGCTCACGTGAGTATACCAAAC	0.0228
GCTCGGAGGACAAGGTCAGAGCATTGTCCGTAGA	-0.445
TAGCCTAGGTCAGATCGGGCAAGTATACGCTATA	-0.305
CAAACTAGGTCAAGGTCATAGTCGGTTTGTGCCA	3.83
TTACCAAGGTGAAGGTCCTTGATCCCTCTGTAGA	-0.31
CGAACGAGGGCATGAGTTGACAGCAAATGCCGAT	-0.133
ATCGAAAGGTCGAACGTGAGTATACCCACCCGAA	0.856
TCTGCTAGGTCAGCTGGTCAGCTAACGAGCTGCC	-1.11
GATACAGGGTCAGCCAGAGGCCAGAGTATGGAAA	-0.284
GCTATTAGTTGAAAGGGCAACCCAATGATTCTCG	0.645
GCGACTGGGGCATCAGCAGTTTACCATAACTTAA	-0.256
ATATGAAGGTTACATCCGGGTCATTCAGGCTATG	1.86
CGTCAAAGATCAACTAAGGTAACGTAAAGCACGC	0.0696
AGATTGAGGTTAAGATCAGGGAAACAGAATACAT	0.386
GATACAGGGTCAAGGCCAGCGTACGCGTATTGAT	0.203
AGTACGAGGGCACGCTGAGTTGATAGCAGAGTAG	-0.408
TGAATGAGGTTAAAGATCCGGGAACGTGGCGTCG	-0.227

These sequences were tested on LXRb:RXRa (NR concentration 270 nM, RXRa partner concentration 90 nM) in the same assay as above.
Summary of the method: as §1

Sequence	PBM binding z-score
CGTCCAAGGTCGTAGGAGGTCAGTGAAGACAGAT	3.33
TCTGCTAGGTCAACGATGATCAGCTAATCTGCTA	1.52
TCAAATAGGTAAAGGTGAAAGTCGAACGATATGA	1.72
TCTATTAGTTGATTAGGGCAACTGAAACAGCGGA	0.747
AGAATGAGGTAATACGTAGATCAGGGAAGAAAGT	0.215
ACTATTAGTTGACTTAGGACAACCGATACGACGC	0.299
AGTCAAAGTTCAGGACGAAGTAACGTAAAGCACG	1.68
TCTTGTAGATCAAGGGTTAAGAAAGCCGAAGCCT	0.958
CGAACTAGGTCGGAACAGGACAGTGAAGGATGAT	-0.642
AGAACGAGGGCAATAAGTTGATAGCACGGGTGGC	-0.143
AGAACGATGGCACGCTGAGTTGATAGCAGAGTAG	-0.881
GATACAGGGTCAGCTAGAGGACAGAGTATGGAAA	2.61
TCATATAGGTAAATGCTAGGTGAAAGTGCGATCT	0.829
GCTAGTTGGTCAGTAAAAGGTCAGACACCGGTCG	2.74
AGAATGAGGTTACCAAACATCAGGGAAACGCTTG	1.31
ACTCGGAAGACAAAGGTCAGAGCTACGCCAGTGA	3.28
ACAGACAGGTTAGTGAAGGTAACTCAGCTGGACG	-0.21
TCTATTAGTTGACTAGGGCAACCGAAACAGCGGA	0.429
ACTAGCAGGCCAAGTTTGGGTCACTTAAACAAAG	0.878
CCTACTGGGCCACGAAAGCTCATTGATTCAGTGA	-1

Sequence	PBM binding z-score
ACTAGCAGGCCAGGTTTGGGTCACTCAAACAAAG	0.269
TAGCCTACGTCAGATCGGGCCAGTATACGCTATA	-1.01
TAGCCTAGGTCATTCAGGGGCCAGTTTAGAAAGC	3.32
CTCGAAAGGTCGTGCTCACGTGAGTATACCAAAC	3.69
GCTCGGAGGACAAGGTCAGAGCATTGTCCGTAGA	1.15
TAGCCTAGGTCAGATCGGGCAAGTATACGCTATA	0.779
CAAACTAGGTCAAGGTCATAGTCGGTTTGTGCCA	4.11
TTACCAAGGTGAAGGTCCTTGATCCCTCTGTAGA	1.04
CGAACGAGGGCATGAGTTGACAGCAAATGCCGAT	0.145
ATCGAAAGGTCGAACGTGAGTATACCCACCCGAA	3.32
TCTGCTAGGTCAGCTGGTCAGCTAACGAGCTGCC	0.287
GATACAGGGTCAGCCAGAGGCCAGAGTATGGAAA	2.56
GCTATTAGTTGAAAGGGCAACCCAATGATTCTCG	0.925
GCGACTGGGGCATCAGCAGTTTACCATAACTTAA	0.505
ATATGAAGGTTACATCCGGGTCATTCAGGCTATG	3.51
CGTCAAAGATCAACTAAGGTAACGTAAAGCACGC	0.635
AGATTGAGGTTAAGATCAGGGAAACAGAATACAT	2.06
GATACAGGGTCAAGGCCAGCGTACGCGTATTGAT	3.86
AGTACGAGGGCACGCTGAGTTGATAGCAGAGTAG	0.078
TGAATGAGGTTAAAGATCCGGGAACGTGGCGTCG	1.13

Source: the supplement of paper PMC6555819
